Test results as given in PubChem BioAssay AID651789 (National Center for Advancing Translational Sciences (NCATS), 2012).
Records with an inconclusive call do not appear. Where a call stands in place of a potency, no number is given. Activity calls are given as the source filed them. Calls follow the shape of the dose curve; as a rule, active = well fitted inhibition curve with a large enough effect; inconclusive = small, poorly fitted or top-dose-only effect; inactive = no such curve, though single readings can be large or run the other way.
Potency is read from the fitted curve at half-maximal effect.

Test: Acumen qHTS Assay for Inhibitors of the mTORC1 Signaling Pathway in WT MEF Cells: Hit Validation; also: nearly all actives have a fitted effect of over 60% in size
Conditions: Acumen imaging; series mostly up to 37.3 µM
Summary of the method: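 Read-out is immunofluorescent phospho-rpS6 (Ser235/236) normalised to PI-stained cell number, reported as % active cells using a 7.5 nM rapamycin threshold. Cells: WT or Tsc2-/-, p53-/- MEFs, compound-exposed 24 h at 37C; PI count also tracks viability.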
With `COc1cccc(-c2cc(C(=O)Nc3cnn(Cc4ccc(Cl)cc4Cl)c3)no2)c1` the Potency was “inactive”.
For `Cc1ccc(NC(=O)CSc2ncc3c(n2)-c2ccccc2N(C)S3(=O)=O)c(Cl)c1`, the Potency was “inactive”.
For `Cc1ccc(C(C)C)c(OCC(=O)Nc2cc(-c3nc4ccccc4[nH]3)ccc2C)c1`, the Potency was “inactive”.
With `COc1ccc2c(CNCCc3cccs3)c(C(=O)O)n(Cc3ccc(F)cc3Cl)c2c1` the Potency was “inactive”.
For `CC1CCCCN1c1nnc(NC(=O)Nc2ccccc2F)s1` (stereo not given), the Potency was “inactive”.
With `O=S(=O)(NCC(c1ccco1)N1CCN(c2ccc(F)cc2)CC1)c1ccccc1` (stereo not given) the Potency was “inactive”.
For `Cc1noc(/C=C/N(C)C)c1S(=O)(=O)N1CCCC(C(=O)Nc2ccc(F)cc2F)C1` (stereo not given), the Potency was 1.85 µM (active).
In the case of `COc1ccc(C2CC(=O)c3c([nH]c(C(=O)OC4CCCCCC4)c3C)C2)cc1OC` (stereo not given), the Potency is reported as “inactive”.
For `COc1ccc(-c2n[nH]c3c2C(c2ccc(O)cc2)N(c2ccc(Br)cc2)C3=O)cc1` (stereo not given), the Potency was “inactive”.
For `Cc1ccc(-c2nc3sccn3c2Nc2ccc(C)c(C)c2)cc1`, the Potency was “inactive”.
For `Cc1nn(CCCC(=O)NCc2ccccc2)c(=O)c2c1sc1ccccc12`, the Potency was “inactive”.
For `C#CC(C)(CC)NC(=O)Cn1nnc(-c2ccc(OCc3c(F)cccc3Cl)cc2)n1` (stereo not given), the Potency was “inactive”.
For `CCn1c2ccccc2c2cc(CN3CCN(Cc4ccc(Cl)cc4)CC3)ccc21`, the Potency was “inactive”.
With `CN1CCN(C2(CNC(=O)COc3ccc(C(C)(C)C)cc3)CCCCC2)CC1` the Potency was “inactive”.
With `Cc1cccc(CS(=O)(=O)c2ncc(Cl)c(C(=O)Nc3nnc(C(C)C)s3)n2)c1` the Potency was 14.7 µM (active).
With `CC(C)CCNc1nc(Nc2ccccc2)c2cnn(C)c2n1` the Potency was “inactive”.
In the case of `O=C(CCCn1c(=O)c2ccccc2n(Cc2cccc(Cl)c2)c1=O)NCCc1ccc(Cl)cc1`, the Potency is reported as “inactive”.
With `CCN(CC)Cc1c(NC(=O)c2ccc(OC)cc2)sc2c1CCCC2` the Potency was “inactive”.
With `Cc1ccc(Nc2nnc(-c3ccc(C)c(S(=O)(=O)N4CCOCC4)c3)c3ccccc23)c(C)c1` the Potency was “inactive”.
With `Brc1ccc(Nc2c3c(nc4nncn24)CCC3)cc1` the Potency was “inactive”.
In the case of `COc1ccccc1N1CCN(Cc2cc(COC(C)C)c3cccnc3c2O)CC1`, the Potency is reported as 2.93 µM (active).
In the case of `CCCCCn1c(=N)n(CC(O)COc2cccc(C)c2)c2ccccc21` (stereo not given), the Potency is reported as 4.14 µM (active).
With `CC1C(=O)N2CCCc3cc(S(=O)(=O)Nc4ccc(Br)cc4F)cc1c32` (stereo not given) the Potency was 2.07 µM (active).
In the case of `CCOC(=O)c1ccc(N2C(=O)c3n[nH]c(C)c3C2c2cccc(Br)c2)cc1` (stereo not given), the Potency is reported as “inactive”.
For `CCc1ccc2ncc(S(=O)(=O)c3ccc(Cl)cc3)c(N3CCN(CC)CC3)c2c1`, the Potency was “inactive”.
In the case of `Cn1ccc2c(OCC(=O)Nc3ccc(OC(F)(F)F)cc3)cccc2c1=O`, the Potency is reported as “inactive”.
For `CCC1=Nc2cc(C(=O)NC3CCCC3)ccc2Sc2ccc(Br)cc21`, the Potency was 1.85 µM (active).
In the case of `Cc1cc(C)c(NC(=O)c2sc3nc(C)cc(C)c3c2NC(=O)c2ccccc2)c(C)c1`, the Potency is reported as “inactive”.
In the case of `CC(C)CCNC(=O)Nc1ccc2c(c1)N(C)C(=O)c1ccccc1S2`, the Potency is reported as “inactive”.
With `CCS(=O)(=O)c1oc(-c2ccc(F)cc2)nc1S(=O)(=O)c1ccc(Br)cc1` the Potency was 4.65 µM (active).
In the case of `Cc1cccc(OCc2ccc(-c3nc(C#N)c(NCCN(C)C)o3)o2)c1`, the Potency is reported as “inactive”.
With `Cc1c(C(=O)Nc2ccc(F)cc2F)nnn1-c1ccccc1Br` the Potency was “inactive”.
In the case of `CCN1CCOC(=O)C1CC(=O)Nc1cc(C)ccc1OC` (stereo not given), the Potency is reported as 16.5 µM (active).
For `COc1ccc(S(=O)(=O)NCCc2sc3nc(-c4ccc(C)cc4)nn3c2C)cc1F`, the Potency was “inactive”.
For `COc1ccc(NC(=O)CSc2nc3ccccc3n2Cc2cccc(OC)c2)cc1`, the Potency was “inactive”.
With `O=C(NCc1ccccc1)c1ccc2c(c1)N(Cc1ccccc1F)C(=O)c1ccccc1S2=O` (stereo not given) the Potency was “inactive”.
In the case of `COC(=O)c1ccccc1NC(=O)CSc1n[nH]c(CC(C)C)n1`, the Potency is reported as “inactive”.
In the case of `CS(=O)c1ccc(-c2nc(-c3ccc(F)cc3)c(-c3ccncc3)[nH]2)cc1` (stereo not given), the Potency is reported as “inactive”.
With `CCN(Cc1nc(-c2ccc(OC)cc2)oc1C)S(=O)(=O)c1ccc(Cl)cc1` the Potency was “inactive”.
In the case of `COc1ccc(S(=O)(=O)NCCc2csc3nc(-c4ccc(Cl)cc4)nn23)cc1C`, the Potency is reported as “inactive”.
